# Key:
# Assay in all cases: DAPPL (digital affinity profiling via proximity ligation, sequencing); 10 mM Tris-HCl pH 7.5, 50 mM NaCl, 1 mM DTT, 4% glycerol, room temperature, 30 min; GST-TFs on glutathione beads, 16-mer random dsDNA library, 0.1% formaldehyde crosslink after washing; high values mean tight binding
# FEV = biological target: T1, FEV (Homo sapiens, UniProt Q99581 1-238); details: protein: recombinant; tags: N-terminal GST; dsDNA, one strand shown
# T1 sequence: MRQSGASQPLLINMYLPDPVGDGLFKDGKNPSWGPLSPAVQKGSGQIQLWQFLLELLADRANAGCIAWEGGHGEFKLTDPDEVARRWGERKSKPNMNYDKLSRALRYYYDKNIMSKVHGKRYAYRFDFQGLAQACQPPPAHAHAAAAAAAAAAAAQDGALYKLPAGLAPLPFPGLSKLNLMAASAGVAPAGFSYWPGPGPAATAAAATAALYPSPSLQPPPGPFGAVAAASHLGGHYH
# How it was run: (§1)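 A tag-only sample was pooled with DNA-barcoded human transcription factors that had been expressed in yeast as GST fusions and captured on glutathione beads. The pools were incubated for 30 min at room temperature with 200 nmole of a random double-stranded 16-mer DNA library in Tris/NaCl/DTT/glycerol buffer, then washed, crosslinked with 0.1% formaldehyde, proximity-ligated (BsaI/T4 ligase, 1 h, 37 °C), PCR-amplified and sequenced on an Illumina NextSeq500. Binding signal is each hexamer's read frequency for a factor divided by its frequency for the tag-only sample.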
# ETV5 = ETV5 (Homo sapiens, UniProt P41161 1-510); details: protein: recombinant; tags: N-terminal GST; dsDNA, one strand shown
# How it was run: as §1
# HSF1 = HSF1 (Homo sapiens, UniProt Q00613 1-529); details: protein: recombinant; tags: N-terminal GST; chain copies: 3; dsDNA, one strand shown
# How it was run: as §1
# SPIC = biological target: T2, SPIC (Homo sapiens, UniProt Q8N5J4 1-248); details: protein: recombinant; tags: N-terminal GST; dsDNA, one strand shown
# T2 sequence: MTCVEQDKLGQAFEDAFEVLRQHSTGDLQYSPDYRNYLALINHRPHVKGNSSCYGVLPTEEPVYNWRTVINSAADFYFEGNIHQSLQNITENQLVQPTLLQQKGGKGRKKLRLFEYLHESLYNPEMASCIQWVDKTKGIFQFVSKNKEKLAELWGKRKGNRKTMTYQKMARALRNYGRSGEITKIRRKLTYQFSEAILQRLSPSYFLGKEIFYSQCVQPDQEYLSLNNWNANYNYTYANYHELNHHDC
# How it was run: as §1
# ELF4 = ELF4 (Homo sapiens, UniProt Q99607 1-663); details: protein: recombinant; tags: N-terminal GST; dsDNA, one strand shown
# How it was run: as §1
# ELK4 = biological target: T3, ELK4 (Homo sapiens, UniProt P28324-2 1-405); details: protein: recombinant; tags: N-terminal GST; dsDNA, one strand shown
# T3 sequence: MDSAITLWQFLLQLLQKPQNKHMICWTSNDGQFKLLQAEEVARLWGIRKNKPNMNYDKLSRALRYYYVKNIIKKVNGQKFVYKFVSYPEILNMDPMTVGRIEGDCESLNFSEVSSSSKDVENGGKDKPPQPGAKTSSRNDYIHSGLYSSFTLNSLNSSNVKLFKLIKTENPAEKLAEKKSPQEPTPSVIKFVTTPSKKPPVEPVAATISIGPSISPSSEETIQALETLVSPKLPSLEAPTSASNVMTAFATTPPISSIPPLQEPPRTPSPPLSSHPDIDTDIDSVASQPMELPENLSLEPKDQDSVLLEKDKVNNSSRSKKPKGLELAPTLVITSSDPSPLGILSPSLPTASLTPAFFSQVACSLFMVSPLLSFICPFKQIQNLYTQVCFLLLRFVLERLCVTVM
# How it was run: as §1
# ETV2 = biological target: T4, ETV2 (Homo sapiens, UniProt O00321 1-342); details: protein: recombinant; tags: N-terminal GST; dsDNA, one strand shown
# T4 sequence: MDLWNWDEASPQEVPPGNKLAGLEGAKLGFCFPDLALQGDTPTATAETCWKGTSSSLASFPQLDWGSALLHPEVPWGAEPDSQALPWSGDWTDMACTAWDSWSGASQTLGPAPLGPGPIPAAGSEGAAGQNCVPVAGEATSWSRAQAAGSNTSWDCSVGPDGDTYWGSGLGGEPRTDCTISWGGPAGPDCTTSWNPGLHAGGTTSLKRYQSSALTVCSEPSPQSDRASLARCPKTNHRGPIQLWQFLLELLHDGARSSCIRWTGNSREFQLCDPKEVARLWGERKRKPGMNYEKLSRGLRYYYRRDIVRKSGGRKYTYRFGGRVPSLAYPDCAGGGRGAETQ
# How it was run: as §1
# ELF3 = biological target: T5, ELF3 (Homo sapiens, UniProt P78545 1-371); details: protein: recombinant; tags: N-terminal GST; dsDNA, one strand shown
# T5 sequence: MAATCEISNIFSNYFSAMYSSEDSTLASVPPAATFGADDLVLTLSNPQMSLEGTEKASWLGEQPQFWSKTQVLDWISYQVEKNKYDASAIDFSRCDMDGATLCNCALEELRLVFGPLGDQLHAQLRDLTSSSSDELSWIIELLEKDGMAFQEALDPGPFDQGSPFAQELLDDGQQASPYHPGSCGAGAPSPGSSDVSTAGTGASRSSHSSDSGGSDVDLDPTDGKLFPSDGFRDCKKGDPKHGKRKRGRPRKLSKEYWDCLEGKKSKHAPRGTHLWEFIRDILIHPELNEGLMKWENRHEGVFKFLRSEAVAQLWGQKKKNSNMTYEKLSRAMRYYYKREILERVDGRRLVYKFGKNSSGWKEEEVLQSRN
# How it was run: as §1
# CRX = CRX (Homo sapiens, UniProt O43186 1-299); details: protein: recombinant; tags: N-terminal GST; dsDNA, one strand shown
# How it was run: as §1
# ETV1 = ETV1 (Homo sapiens, UniProt P50549 1-477); details: protein: recombinant; tags: N-terminal GST; dsDNA, one strand shown
# How it was run: as §1
# ERF = biological target: T6, ERF (Homo sapiens, UniProt P50548 1-548); details: protein: recombinant; tags: N-terminal GST; dsDNA, one strand shown
# T6 sequence: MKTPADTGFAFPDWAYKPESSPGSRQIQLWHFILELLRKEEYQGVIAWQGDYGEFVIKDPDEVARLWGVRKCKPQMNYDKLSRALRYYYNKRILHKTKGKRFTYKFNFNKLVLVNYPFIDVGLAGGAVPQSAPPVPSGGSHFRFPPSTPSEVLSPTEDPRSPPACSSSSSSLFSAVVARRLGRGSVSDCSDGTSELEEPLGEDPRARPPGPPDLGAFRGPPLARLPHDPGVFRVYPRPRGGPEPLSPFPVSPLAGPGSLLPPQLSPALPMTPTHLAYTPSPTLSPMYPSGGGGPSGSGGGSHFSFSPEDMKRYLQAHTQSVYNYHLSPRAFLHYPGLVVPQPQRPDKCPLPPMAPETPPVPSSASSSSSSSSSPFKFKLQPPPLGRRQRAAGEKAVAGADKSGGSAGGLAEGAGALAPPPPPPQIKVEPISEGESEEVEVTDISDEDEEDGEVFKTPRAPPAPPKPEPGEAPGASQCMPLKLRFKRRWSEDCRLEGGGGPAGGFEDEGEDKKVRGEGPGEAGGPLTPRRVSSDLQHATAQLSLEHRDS
# How it was run: as §1
# ETV3L = biological target: T7, ETV3L (Homo sapiens, UniProt Q6ZN32 1-361); details: protein: recombinant; tags: N-terminal GST; dsDNA, one strand shown
# T7 sequence: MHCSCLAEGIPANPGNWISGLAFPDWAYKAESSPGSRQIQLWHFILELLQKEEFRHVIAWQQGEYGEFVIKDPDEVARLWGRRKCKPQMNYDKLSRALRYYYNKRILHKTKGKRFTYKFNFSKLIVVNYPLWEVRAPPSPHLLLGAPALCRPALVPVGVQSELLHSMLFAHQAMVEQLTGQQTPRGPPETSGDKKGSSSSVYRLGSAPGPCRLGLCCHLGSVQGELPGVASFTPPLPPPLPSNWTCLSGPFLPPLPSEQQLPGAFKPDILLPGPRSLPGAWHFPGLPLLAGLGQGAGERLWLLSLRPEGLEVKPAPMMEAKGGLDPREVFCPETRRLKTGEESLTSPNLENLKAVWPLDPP
# How it was run: as §1
# ETS2 = biological target: T8, ETS2 (Homo sapiens, UniProt P15036 1-469); details: protein: recombinant; tags: N-terminal GST; dsDNA, one strand shown
# T8 sequence: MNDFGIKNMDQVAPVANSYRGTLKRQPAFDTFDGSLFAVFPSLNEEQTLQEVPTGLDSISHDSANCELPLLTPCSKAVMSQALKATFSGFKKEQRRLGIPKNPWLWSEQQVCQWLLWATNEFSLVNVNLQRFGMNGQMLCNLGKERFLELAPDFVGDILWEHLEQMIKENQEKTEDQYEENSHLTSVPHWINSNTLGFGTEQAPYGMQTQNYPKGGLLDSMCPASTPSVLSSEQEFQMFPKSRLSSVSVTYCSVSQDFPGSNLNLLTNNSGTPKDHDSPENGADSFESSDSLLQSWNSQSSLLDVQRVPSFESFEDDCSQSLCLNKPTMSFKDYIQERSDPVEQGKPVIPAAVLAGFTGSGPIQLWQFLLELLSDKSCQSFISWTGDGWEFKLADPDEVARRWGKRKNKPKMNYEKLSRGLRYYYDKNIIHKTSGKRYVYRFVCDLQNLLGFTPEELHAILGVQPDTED
# How it was run: as §1
# SPDEF = biological target: T9, SPDEF (Homo sapiens, UniProt O95238 1-335); details: protein: recombinant; tags: N-terminal GST; dsDNA, one strand shown
# T9 sequence: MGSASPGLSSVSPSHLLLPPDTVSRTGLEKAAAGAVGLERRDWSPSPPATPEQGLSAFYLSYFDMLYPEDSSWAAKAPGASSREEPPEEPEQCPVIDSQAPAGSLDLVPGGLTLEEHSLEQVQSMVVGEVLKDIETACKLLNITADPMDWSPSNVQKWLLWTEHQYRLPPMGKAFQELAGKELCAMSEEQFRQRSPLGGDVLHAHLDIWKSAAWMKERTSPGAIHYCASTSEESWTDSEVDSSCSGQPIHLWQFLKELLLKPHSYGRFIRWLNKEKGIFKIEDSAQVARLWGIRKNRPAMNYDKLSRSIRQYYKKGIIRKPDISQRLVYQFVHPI
# How it was run: as §1
# ETV7 = biological target: T10, ETV7 (Homo sapiens, UniProt Q9Y603 1-341); details: protein: recombinant; tags: N-terminal GST; dsDNA, one strand shown
# T10 sequence: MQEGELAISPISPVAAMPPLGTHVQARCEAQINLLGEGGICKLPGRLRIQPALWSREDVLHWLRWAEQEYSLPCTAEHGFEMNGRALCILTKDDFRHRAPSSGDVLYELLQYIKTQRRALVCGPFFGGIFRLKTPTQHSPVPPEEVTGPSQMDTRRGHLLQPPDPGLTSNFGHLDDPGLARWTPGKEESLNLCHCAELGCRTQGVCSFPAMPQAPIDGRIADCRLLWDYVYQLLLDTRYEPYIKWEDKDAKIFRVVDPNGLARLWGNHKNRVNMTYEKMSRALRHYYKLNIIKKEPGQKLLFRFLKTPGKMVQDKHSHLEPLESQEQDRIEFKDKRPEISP
# How it was run: as §1
# ELF5 = biological target: T11, ELF5 (Homo sapiens, UniProt Q9UKW6-2 1-255); details: protein: recombinant; tags: N-terminal GST; dsDNA, one strand shown
# T11 sequence: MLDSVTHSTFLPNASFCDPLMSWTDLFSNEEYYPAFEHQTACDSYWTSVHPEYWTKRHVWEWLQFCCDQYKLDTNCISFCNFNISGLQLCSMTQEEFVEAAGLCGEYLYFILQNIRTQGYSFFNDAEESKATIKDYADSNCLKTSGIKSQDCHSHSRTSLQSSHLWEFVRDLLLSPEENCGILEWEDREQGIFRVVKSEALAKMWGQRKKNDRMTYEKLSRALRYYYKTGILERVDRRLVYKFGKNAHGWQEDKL
# How it was run: as §1
# ETV3 = biological target: T12, ETV3 (Homo sapiens, UniProt P41162-2 1-143); details: protein: recombinant; tags: N-terminal GST; dsDNA, one strand shown
# T12 sequence: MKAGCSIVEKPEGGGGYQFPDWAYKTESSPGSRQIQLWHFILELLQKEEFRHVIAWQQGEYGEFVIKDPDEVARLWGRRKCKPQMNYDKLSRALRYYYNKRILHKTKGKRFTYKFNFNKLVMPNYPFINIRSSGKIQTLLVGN
# How it was run: as §1
# ETV6 = ETV6 (Homo sapiens, UniProt P41212 1-452); details: protein: recombinant; tags: N-terminal GST; dsDNA, one strand shown
# How it was run: as §1
# HSF1, sequence (Q00613 whole entry): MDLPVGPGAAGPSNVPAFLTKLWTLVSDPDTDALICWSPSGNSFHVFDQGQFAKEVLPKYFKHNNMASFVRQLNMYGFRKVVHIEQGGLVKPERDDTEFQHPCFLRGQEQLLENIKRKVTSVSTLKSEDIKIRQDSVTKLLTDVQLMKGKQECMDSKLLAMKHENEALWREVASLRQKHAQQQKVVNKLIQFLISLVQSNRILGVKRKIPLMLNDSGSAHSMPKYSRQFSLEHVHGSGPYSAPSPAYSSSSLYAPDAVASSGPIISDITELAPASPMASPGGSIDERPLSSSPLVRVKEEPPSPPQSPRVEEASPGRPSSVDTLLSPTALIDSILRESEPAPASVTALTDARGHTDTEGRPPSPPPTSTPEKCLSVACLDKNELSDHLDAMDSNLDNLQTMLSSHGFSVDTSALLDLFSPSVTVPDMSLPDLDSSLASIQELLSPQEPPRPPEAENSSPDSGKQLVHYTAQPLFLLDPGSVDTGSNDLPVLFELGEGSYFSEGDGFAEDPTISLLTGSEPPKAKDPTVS
# ELF4, sequence (Q99607 whole entry): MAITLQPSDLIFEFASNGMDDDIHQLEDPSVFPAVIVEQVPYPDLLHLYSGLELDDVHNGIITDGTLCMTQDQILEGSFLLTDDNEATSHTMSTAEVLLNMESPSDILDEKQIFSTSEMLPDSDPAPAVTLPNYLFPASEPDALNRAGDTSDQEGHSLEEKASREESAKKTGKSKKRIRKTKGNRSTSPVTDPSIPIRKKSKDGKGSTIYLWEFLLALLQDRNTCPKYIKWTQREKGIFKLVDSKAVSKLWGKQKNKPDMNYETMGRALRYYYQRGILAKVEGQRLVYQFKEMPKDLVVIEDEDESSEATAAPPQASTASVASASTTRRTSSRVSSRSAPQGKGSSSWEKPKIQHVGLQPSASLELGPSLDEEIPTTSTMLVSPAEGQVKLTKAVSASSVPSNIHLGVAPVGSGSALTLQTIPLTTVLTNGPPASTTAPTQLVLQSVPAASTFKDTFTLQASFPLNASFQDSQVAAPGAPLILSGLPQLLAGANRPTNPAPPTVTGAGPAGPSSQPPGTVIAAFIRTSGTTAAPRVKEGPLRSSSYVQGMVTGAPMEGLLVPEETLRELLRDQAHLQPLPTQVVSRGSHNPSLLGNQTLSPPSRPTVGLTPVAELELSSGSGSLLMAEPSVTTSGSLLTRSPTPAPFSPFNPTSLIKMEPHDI
# ETV1, sequence (P50549 whole entry): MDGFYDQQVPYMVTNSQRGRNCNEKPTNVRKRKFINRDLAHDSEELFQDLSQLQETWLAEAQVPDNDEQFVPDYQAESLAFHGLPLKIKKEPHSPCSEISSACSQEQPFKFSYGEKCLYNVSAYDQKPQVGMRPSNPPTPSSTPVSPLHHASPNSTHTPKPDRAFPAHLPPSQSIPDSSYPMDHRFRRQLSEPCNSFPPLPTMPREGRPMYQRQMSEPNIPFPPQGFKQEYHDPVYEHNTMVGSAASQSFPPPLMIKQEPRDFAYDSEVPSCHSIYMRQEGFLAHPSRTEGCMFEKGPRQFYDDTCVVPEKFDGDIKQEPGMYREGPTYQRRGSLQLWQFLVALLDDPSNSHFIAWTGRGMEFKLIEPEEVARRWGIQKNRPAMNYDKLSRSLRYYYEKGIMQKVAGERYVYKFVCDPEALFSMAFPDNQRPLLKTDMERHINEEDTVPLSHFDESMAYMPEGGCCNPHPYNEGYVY
# ETV5, sequence (P41161 whole entry): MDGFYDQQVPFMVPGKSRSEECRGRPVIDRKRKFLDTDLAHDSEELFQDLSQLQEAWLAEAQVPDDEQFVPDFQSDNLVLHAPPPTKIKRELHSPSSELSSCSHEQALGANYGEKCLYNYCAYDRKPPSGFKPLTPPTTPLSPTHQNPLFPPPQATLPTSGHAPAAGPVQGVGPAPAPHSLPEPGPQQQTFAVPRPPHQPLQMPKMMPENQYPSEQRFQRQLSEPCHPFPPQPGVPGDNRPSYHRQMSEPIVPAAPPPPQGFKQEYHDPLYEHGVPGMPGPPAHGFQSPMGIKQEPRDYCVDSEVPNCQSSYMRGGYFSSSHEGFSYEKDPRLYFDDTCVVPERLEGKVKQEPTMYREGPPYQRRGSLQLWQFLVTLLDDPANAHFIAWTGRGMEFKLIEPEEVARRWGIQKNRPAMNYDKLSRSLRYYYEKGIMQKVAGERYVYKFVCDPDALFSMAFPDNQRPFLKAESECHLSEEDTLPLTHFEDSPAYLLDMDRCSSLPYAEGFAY
# CRX, sequence (O43186 whole entry): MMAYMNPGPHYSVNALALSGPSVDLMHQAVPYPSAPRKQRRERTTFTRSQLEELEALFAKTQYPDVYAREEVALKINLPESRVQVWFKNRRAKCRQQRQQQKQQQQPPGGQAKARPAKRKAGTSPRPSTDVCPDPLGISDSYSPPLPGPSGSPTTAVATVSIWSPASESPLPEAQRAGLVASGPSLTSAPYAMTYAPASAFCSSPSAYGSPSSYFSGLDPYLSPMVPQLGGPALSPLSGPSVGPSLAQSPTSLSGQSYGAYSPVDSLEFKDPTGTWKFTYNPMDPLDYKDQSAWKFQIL
# ETV6, sequence (P41212 whole entry): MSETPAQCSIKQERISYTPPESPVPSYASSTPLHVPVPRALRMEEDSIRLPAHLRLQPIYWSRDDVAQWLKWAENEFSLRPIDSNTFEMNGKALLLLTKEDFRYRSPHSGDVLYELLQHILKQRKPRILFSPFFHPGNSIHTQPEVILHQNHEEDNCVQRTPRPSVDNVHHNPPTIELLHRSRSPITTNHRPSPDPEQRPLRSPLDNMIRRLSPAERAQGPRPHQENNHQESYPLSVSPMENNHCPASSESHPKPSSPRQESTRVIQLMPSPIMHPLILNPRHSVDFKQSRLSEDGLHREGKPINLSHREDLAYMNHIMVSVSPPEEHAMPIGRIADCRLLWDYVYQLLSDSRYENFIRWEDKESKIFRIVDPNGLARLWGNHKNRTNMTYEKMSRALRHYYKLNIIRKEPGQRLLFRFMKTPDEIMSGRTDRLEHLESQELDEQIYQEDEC
sequence,measurement,setting,value
ATTTGT,binding signal,FEV,"1.34 fold enrichment (6-mer frequency, TF over GST control)"
same,binding signal,ETV5,"1.41 fold enrichment (6-mer frequency, TF over GST control)"
same,binding signal,HSF1,"1.33 fold enrichment (6-mer frequency, TF over GST control)"
same,binding signal,SPIC,"1.35 fold enrichment (6-mer frequency, TF over GST control)"
same,binding signal,ELF4,"1.32 fold enrichment (6-mer frequency, TF over GST control)"
same,binding signal,ELK4,"1.45 fold enrichment (6-mer frequency, TF over GST control)"
same,binding signal,ETV2,"1.44 fold enrichment (6-mer frequency, TF over GST control)"
same,binding signal,ELF3,"1.41 fold enrichment (6-mer frequency, TF over GST control)"
same,binding signal,CRX,"1.58 fold enrichment (6-mer frequency, TF over GST control)"
same,binding signal,ETV1,"1.23 fold enrichment (6-mer frequency, TF over GST control)"
same,binding signal,ERF,"1.34 fold enrichment (6-mer frequency, TF over GST control)"
same,binding signal,ETV3L,"1.35 fold enrichment (6-mer frequency, TF over GST control)"
same,binding signal,ETS2,"1.36 fold enrichment (6-mer frequency, TF over GST control)"
same,binding signal,SPDEF,"1.33 fold enrichment (6-mer frequency, TF over GST control)"
same,binding signal,ETV7,"1.34 fold enrichment (6-mer frequency, TF over GST control)"
same,binding signal,ELF5,"1.26 fold enrichment (6-mer frequency, TF over GST control)"
same,binding signal,ETV3,"1.4 fold enrichment (6-mer frequency, TF over GST control)"
same,binding signal,ETV6,"1.29 fold enrichment (6-mer frequency, TF over GST control)"
